Measured values reported in PubChem BioAssay.

Experiments:
[1] = tested on: Botulinum neurotoxin type F light chain protease (Clostridium botulinum); experiment: Clostridium botulinum type F light chain protease inhibitors, microsphere substrate cleavage, validation (AID 588459); conditions: multiplex microsphere protease substrate cleavage assay, flow cytometry; at 10 µM; active compounds read high
[2] = target: Botulinum neurotoxin type A (Clostridium botulinum) (UniProt P0DPI0); experiment: BoNT/A light chain protease inhibitors, biochemical, multiplex microsphere flow cytometry, validation set (AID 588460); conditions: at 10 µM, active compounds read high
Sequence of Botulinum neurotoxin type A (Clostridium botulinum) (P0DPI0 whole entry, looked up): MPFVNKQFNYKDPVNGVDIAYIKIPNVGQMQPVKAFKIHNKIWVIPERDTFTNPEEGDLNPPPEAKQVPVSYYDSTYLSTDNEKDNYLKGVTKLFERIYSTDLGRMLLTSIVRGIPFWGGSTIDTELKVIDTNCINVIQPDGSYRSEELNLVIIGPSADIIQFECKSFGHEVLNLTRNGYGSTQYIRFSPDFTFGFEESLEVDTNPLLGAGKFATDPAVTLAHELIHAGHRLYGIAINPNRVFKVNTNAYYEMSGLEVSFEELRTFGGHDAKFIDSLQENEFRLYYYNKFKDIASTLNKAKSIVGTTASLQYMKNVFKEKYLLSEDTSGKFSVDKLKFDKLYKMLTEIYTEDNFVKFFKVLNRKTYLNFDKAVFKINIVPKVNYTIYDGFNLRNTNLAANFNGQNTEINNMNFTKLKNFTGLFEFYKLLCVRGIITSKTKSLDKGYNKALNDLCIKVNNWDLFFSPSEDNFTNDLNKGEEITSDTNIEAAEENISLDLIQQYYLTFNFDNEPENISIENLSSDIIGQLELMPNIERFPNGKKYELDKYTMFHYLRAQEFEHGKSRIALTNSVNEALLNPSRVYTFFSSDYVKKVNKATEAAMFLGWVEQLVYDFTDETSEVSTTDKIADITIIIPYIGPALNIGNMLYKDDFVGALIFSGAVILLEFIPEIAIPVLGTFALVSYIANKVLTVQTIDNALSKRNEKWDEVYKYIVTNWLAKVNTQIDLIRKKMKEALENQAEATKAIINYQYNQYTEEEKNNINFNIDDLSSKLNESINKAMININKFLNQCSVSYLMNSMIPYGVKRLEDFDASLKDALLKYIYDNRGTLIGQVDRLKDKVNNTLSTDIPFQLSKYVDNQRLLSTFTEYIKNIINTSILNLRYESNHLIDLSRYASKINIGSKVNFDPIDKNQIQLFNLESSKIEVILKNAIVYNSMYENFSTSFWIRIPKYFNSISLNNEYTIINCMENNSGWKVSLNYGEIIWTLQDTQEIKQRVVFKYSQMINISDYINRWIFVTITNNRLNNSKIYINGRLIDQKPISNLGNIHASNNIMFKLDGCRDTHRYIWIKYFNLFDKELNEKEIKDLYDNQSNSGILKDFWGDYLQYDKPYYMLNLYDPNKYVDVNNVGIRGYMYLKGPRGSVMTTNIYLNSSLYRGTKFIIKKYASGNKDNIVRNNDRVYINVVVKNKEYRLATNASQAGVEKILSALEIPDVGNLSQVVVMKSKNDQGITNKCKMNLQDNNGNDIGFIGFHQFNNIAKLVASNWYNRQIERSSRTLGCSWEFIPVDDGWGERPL

[3] = target: Lethal factor (Bacillus anthracis) (UniProt P15917); experiment: Bacillus anthracis lethal factor inhibition, microsphere flow cytometry protease assay, validation at 10 µM (AID 588461); conditions: multiplex microsphere protease cleavage assay, active compounds read high
Sequence of Lethal factor (Bacillus anthracis) (P15917 whole entry, looked up): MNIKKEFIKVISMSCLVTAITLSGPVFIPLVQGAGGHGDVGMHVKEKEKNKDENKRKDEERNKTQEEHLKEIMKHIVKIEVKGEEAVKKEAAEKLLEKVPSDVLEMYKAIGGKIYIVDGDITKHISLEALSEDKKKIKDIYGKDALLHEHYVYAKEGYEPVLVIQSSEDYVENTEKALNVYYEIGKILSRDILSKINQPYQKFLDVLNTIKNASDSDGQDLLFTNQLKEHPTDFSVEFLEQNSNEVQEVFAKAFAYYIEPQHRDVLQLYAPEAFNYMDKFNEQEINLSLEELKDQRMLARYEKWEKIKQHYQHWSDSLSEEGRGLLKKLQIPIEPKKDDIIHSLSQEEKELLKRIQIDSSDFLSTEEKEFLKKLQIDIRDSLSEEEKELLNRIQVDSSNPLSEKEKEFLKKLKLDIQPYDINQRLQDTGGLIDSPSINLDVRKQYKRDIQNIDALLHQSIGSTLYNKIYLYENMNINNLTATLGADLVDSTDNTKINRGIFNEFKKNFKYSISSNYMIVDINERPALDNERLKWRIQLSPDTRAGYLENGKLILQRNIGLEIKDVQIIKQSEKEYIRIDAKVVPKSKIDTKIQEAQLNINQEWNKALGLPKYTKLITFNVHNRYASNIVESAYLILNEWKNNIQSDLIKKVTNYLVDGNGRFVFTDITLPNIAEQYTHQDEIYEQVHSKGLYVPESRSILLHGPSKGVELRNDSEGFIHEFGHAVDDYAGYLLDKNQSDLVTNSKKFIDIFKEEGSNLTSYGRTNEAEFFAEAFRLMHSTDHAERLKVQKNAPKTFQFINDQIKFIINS

Measured: inhibition

Cc1ccc(C)c(OCCCC(C)(C)C(=O)O)c1
inactive: [1] 1.7% | [2] -0.3% | [3] 1.8%

O=C1NC2(Nc3ccccc31)C(=O)Nc1ccc(Br)cc12 (stereo not drawn)
inactive: [1] -0.5% | [2] -1% | [3] 6.8%

O=C(NCc1ccco1)/C(=C\C=C\c1ccccc1)NC(=O)c1ccccc1Br
inactive: [1] -0.5% | [2] 0% | [3] 1.6%

Cc1ccccc1NC(=O)C1c2ccccc2Oc2ccccc21
inactive: [1] 0.4% | [2] -0.3% | [3] 6.3%

Cc1ccc(C(=O)NCCNC(=O)c2ccccc2)cc1
inactive: [1] 1.3% | [2] 0.3% | [3] -1.4%

CCOc1ncnc2c1[nH]c1ccccc12
inactive: [1] 5.6% | [2] 0.5% | [3] -0.4%

CC(C)CN1CCN(Cc2ccc(C#CC(C)(C)O)cc2)CC1CCO (stereo not drawn)
inactive: [1] 3.7% | [2] -1.1% | [3] -2.1%

CCc1cccc(OC2OC(CO)C(O)C(O)C2NC(C)=O)c1 (stereo not drawn)
inactive: [1] -0.7% | [2] -0.7% | [3] -4.6%

COc1cc(C(=S)N(C)C)ccc1O
inactive: [1] -3.2% | [2] -0.9% | [3] -2%

C[N+](C)(C)CCOP(=O)([O-])OC[C@H](O)CO
inactive: [1] 1.7% | [2] -0.4% | [3] 3.2%

OC(CCCN1CCC(O)(c2ccc(Cl)cc2)CC1)c1ccc(F)cc1 (stereo not drawn)
inactive: [1] -1.7% | [2] 1.7% | [3] -4.8%
